Assay outcomes from PubChem BioAssay.
This is a sample that favours compounds with a hit; in the whole collection about 6% have one here.
VDR inhibitor – Inhibitors of the vitamin D receptor (VDR): qHTS. AID 504847, 2011. 400,000 tested, 0.93% active. VDR-SRC2-3 peptide fluorescence polarization, 2 h. Potency, µM, actives largely listed as inhibitors
Target sequence (P11473 whole entry, looked up): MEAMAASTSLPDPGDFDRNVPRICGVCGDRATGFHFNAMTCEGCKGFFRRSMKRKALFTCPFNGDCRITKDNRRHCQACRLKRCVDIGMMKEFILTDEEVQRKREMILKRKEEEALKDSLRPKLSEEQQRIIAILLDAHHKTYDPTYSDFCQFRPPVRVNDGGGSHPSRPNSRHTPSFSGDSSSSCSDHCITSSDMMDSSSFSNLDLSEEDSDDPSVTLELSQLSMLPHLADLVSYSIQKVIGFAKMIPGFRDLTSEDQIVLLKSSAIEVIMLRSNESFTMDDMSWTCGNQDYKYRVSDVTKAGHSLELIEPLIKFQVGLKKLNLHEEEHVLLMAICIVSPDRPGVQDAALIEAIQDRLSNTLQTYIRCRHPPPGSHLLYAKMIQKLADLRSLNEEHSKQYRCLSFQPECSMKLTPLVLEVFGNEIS
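Two reagent solutions held at 4 deg C in the dark were dispensed, compounds pinned at 23 nl, and the mixture incubated 2 h at room temperature. Read-out: fluorescence polarization of VDR–SRC2-3 peptide binding.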
Tau fibril ThT – qHTS for Inhibitors of Tau Fibril Formation, Thioflavin T Binding. 270,000 tested, 2.1% active. Potency, µM (highest dose often 57.4 µM), actives largely listed as inhibitors. AID 1460, 2008. recombinant tau K18 P301L, heparin-induced fibrillization, ThT fluorescence. Microtubule-associated protein tau (Homo sapiens), P10636; also: nearly all actives have a fitted effect of over 55% in size
Target sequence (P10636 561-689 P618L limits assumed): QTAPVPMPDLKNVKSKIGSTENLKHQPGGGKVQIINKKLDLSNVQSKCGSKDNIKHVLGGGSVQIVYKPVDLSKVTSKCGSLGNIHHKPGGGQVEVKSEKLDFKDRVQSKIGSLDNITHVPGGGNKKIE
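Fibril formation assay: tau K18 P301L at 15 uM with trace Alexa 594 label, heparin inducer 20 uM, pH 7 sodium acetate buffer, 37 C for 6 hr; endpoint ThT signal.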
Tau FP inhib – qHTS for Inhibitors of Tau Fibril Formation, Fluorescence Polarization | Potency, µM (titrated, usually from 57.7 µM), hits mostly inhibitors | 280,000 tested, 0.39% active | AID 1468, 2008 | K18 P301L tau heparin fibrillization, Alexa594 FP, 6 h; also: nearly all actives have a fitted effect of over 55% in size
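K18 P301L tau (15 uM unlabeled/0.24 uM Alexa 594-labeled, final) + compound + heparin 20 uM final; 100 mM NaOAc pH 7; 6 hr 37 C; ThT 30 uM final added, 1 hr RT; FP ex 555/em 632 nm.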
Tau fluor cs – Counterscreen qHTS for Inhibitors of Tau Fibril Formation, Fluorescence Polarization | Potency, µM (series often up to 57.7 µM) | tau K18 P301L Alexa594 fluorescence, heparin fibrillization | AID 1463, 2008 | 280,000 tested, 0.93% active; also: nearly all actives have a fitted effect of over 55% in size
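Human tau K18 P301L (15 uM unlabeled, 0.24 uM Alexa 594-labeled) in 100 mM sodium acetate pH 7 with 20 uM heparin, 6 hr at 37 C. ThT 30 uM added, 1 hr ambient; Alexa 594 FP and total fluorescence read at 555/632 nm.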
Sfp PPTase inh – qHTS Assay for Inhibitors of Bacillus subtilis Sfp phosphopantetheinyl transferase (PPTase); Biochemical Sfp PPTase activity, qHTS; 310,000 tested, 3.5% active; AID 1490, 2009; Potency, µM, most hits filed as inhibitors; 4'-phosphopantetheinyl transferase ffp (Bacillus subtilis), Q9F4F7;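 also: the enzyme is Sfp with the accession as filed and its product quenches rhodamine fluorescence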
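Reaction rates are the 30-min fluorescence difference (ex 525, em 598 nm) in wells containing 15 nM Sfp, 5 uM rhodamine-CoA and 12.5 uM BHQ-2-YbbR at pH 7.6 with 10 mM MgCl2.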
PLK1 PBD block – qHTS for Inhibitors of PLK1-PDB (polo-like kinase 1 - polo-box domain): Primary Screen; Serine/threonine-protein kinase PLK1 (Homo sapiens), P53350; 360,000 tested, 2.8% active; AID 720504, 2013; Plk1 PBD binding of FITC phosphopeptide, fluorescence polarization; Potency, µM, actives largely listed as inhibitors; also: series mostly up to about 57 µM; nearly all actives have a fitted effect of over 65% in size
Each line names hits and unclear results; the compound was inactive in the other large screens; ! = a repeat was not active; [ ] = another dose, or the depositor's remark. Calls follow the shape of the dose curve; as a rule, active = well fitted curve in the direction sought with a large enough effect; inconclusive = small, poorly fitted or top-dose-only effect, or another doubt; inactive = no such curve, though single readings can be large; an effect the other way counts as inactive or inconclusive.

CCCC[n+]1ccc(-c2nc3ccc([N+](=O)[O-])cc3[nH]2)cc1	none
CNC1CC(N)[C@H](O)[C@@H](O[C@@H]2OC(CO)C3OC4(OC(C(N)CO)C(O)C(O)C4O)O[C@@H]3[C@H]2O)C1O (some centres undefined)	none (no result: PLK1 PBD block)
CCCC[n+]1ccn(-c2nc3ccccc3nc2[N-]S(=O)(=O)c2cccs2)c1	Tau fibril ThT inconclusive, Sfp PPTase inh 35.5µM
Cc1ccoc1C(=O)NCCNc1ccc(Cl)cc1[N+](=O)[O-]	Tau fibril ThT 11µM
CCCn1cc(S(=O)(=O)c2ccc(Cl)cc2)c(=O)c2cc(OC)ccc21	VDR inhibitor inconclusive, PLK1 PBD block 3µM (no result: Tau fibril ThT, Tau FP inhib, Tau fluor cs)
CCOC(=O)c1noc2nc(C)n(CC(=O)Nc3cc(Cl)ccc3OC)c(=O)c12	none (no result: Sfp PPTase inh, PLK1 PBD block)
N#Cc1c(N)sc2c1CCCCCC2	Tau fibril ThT inconclusive, Tau fluor cs inconclusive, Sfp PPTase inh 40µM
Cc1cc(/C=C2\SC(=S)NC2=O)c(C)[nH]1	Tau fibril ThT 15.8µM, Tau fluor cs inconclusive
COc1ccc(N=C2S/C(=C\c3ccc(OC(C)C(=O)O)c(OC)c3)C(=O)N2CCc2c[nH]c3ccccc23)cc1 (centres undefined)	VDR inhibitor 40µM, Tau fibril ThT 28µM, Tau fluor cs inconclusive, Sfp PPTase inh inconclusive, PLK1 PBD block inconclusive
Cc1ccccc1-n1c(C)cc(/C=C2/C(=N)N3C(c4ccccc4)=CSC3=NC2=O)c1C	none
Clc1ccc(Nc2ccc(-n3ccnc3)nn2)cc1Cl	Tau FP inhib inconclusive, Tau fluor cs 13µM[quencher]
CC(=O)c1cccc(-n2c(CCC(=O)O)ccc2-c2cccs2)c1	Tau fibril ThT inconclusive, Sfp PPTase inh 8.9µM
Cc1ccc(NC(=O)N2CCN(c3nnc(C)c4c(C)n(-c5ccccc5)nc34)CC2)c(Cl)c1	none (no result: Sfp PPTase inh, PLK1 PBD block)
Cc1cccnc1NC(=S)Nc1ccc(Br)cc1Cl	Sfp PPTase inh 20µM
CCN(CC)C(=O)c1sc2[nH]c(=S)n(-c3ccccc3)c(=O)c2c1C	Sfp PPTase inh 79.4µM
CCN1CCN(c2oc(/C=C/c3ccc(OC)c(OC)c3)nc2C#N)CC1	none (no result: Sfp PPTase inh, PLK1 PBD block)
CC(C)c1nc2ccccc2c2nnc(SCC(=O)NCc3ccco3)n12	PLK1 PBD block 30µM
CCn1c(SCC(=O)N/N=C/c2c[nH]c3ccccc23)nnc1-c1ccc(C(C)(C)C)cc1	Tau fibril ThT inconclusive, Tau fluor cs 18µM[quencher]
O=c1cc(-c2ccccc2)nc2cc(-c3ccc(Br)cc3)[nH]n12	none (no result: Tau fibril ThT, Tau FP inhib, Tau fluor cs)
CC(Oc1cccc(Cl)c1)C(=O)Nc1ccc(S(=O)(=O)N(C)C2CCN(C)CC2)cc1 (centres undefined)	none (no result: Tau fibril ThT, Tau FP inhib, Tau fluor cs, Sfp PPTase inh)
CC(O)(c1cccnc1)c1nc(-c2cccc(C(F)(F)F)c2)cs1 (centres undefined)	none (no result: VDR inhibitor, Tau fibril ThT, Tau FP inhib, Tau fluor cs, Sfp PPTase inh)
C=C(C)C(=O)Nc1cccc(C2=NOC3(C2)C[C@@H](C(N)=O)N(C(=O)C(=C)C)C3)c1 (some centres undefined)	none
CC(C)(C)NC(=O)N1CCC(C(=O)O)CC1	none (no result: Sfp PPTase inh, PLK1 PBD block)
COC(=O)c1ccccc1NC(=O)CSc1nc2ccsc2c(=O)n1CCC(C)C	none (no result: Sfp PPTase inh, PLK1 PBD block)
Cc1cc(O)ccc1Nc1nc2ccccc2nc1Nc1ccc(O)cc1C	Tau fibril ThT 14µM, Tau FP inhib inconclusive, Tau fluor cs 13µM[quencher], Sfp PPTase inh 56µM, PLK1 PBD block inconclusive
CCCCOC(=O)Nc1sc2c(c1C(=O)OC)CCC2	Tau fibril ThT inconclusive, Sfp PPTase inh 50.1µM
CCOc1ccc(CC(=O)NCCc2sc3nc(-c4ccc(F)cc4)nn3c2C)cc1	none (no result: Sfp PPTase inh, PLK1 PBD block)
CCCCC(=O)Nc1sc2c(c1C(=O)OCC)CCC(C=O)=C2Cl	Tau fibril ThT 25µM, Sfp PPTase inh inconclusive (no result: VDR inhibitor, PLK1 PBD block)
CN(C)CCOc1cccc(Cl)c1	none
CS(=O)(=O)c1ccc(Sc2nc3ccccc3[nH]2)c([N+](=O)[O-])c1	none
O=C(O)CCc1ccc(-c2cccs2)n1-c1ccc(C(=O)O)cc1	Tau fibril ThT inconclusive, Sfp PPTase inh 28µM, PLK1 PBD block inconclusive
O=C(NCC[C@@H]1CC[C@@H](NS(=O)(=O)Cc2ccccc2)[C@@H](CO)O1)C1CC1	none (no result: VDR inhibitor, Tau fibril ThT, Tau FP inhib, Tau fluor cs, Sfp PPTase inh)
Cc1[nH]c2ccccc2c1C(=O)CSC(=S)N(C)C1CCCCC1	Tau FP inhib 25.1µM, Tau fluor cs inconclusive
CC(NC(=O)c1ccc(Cl)s1)C1CCCO1 (centres undefined)	none
